Reference: ChEMBL document CHEMBL1201862, “PubChem BioAssay data set” (2004)
Hit rate of the full screen: of about 400,000 compounds, about 2,100 (0.53%) were called active. Inconclusive results (about 14%) are left out. No rule for the calls is given here. Only a selection was taken, and actives are over-represented in it overall.

These molecules were tested against Ataxin-2 (Homo sapiens) (UniProt Q99700) (assay: qHTS for Inhibitors of ATXN expression.).
Chain of Ataxin-2 (Homo sapiens) (Q99700 whole entry): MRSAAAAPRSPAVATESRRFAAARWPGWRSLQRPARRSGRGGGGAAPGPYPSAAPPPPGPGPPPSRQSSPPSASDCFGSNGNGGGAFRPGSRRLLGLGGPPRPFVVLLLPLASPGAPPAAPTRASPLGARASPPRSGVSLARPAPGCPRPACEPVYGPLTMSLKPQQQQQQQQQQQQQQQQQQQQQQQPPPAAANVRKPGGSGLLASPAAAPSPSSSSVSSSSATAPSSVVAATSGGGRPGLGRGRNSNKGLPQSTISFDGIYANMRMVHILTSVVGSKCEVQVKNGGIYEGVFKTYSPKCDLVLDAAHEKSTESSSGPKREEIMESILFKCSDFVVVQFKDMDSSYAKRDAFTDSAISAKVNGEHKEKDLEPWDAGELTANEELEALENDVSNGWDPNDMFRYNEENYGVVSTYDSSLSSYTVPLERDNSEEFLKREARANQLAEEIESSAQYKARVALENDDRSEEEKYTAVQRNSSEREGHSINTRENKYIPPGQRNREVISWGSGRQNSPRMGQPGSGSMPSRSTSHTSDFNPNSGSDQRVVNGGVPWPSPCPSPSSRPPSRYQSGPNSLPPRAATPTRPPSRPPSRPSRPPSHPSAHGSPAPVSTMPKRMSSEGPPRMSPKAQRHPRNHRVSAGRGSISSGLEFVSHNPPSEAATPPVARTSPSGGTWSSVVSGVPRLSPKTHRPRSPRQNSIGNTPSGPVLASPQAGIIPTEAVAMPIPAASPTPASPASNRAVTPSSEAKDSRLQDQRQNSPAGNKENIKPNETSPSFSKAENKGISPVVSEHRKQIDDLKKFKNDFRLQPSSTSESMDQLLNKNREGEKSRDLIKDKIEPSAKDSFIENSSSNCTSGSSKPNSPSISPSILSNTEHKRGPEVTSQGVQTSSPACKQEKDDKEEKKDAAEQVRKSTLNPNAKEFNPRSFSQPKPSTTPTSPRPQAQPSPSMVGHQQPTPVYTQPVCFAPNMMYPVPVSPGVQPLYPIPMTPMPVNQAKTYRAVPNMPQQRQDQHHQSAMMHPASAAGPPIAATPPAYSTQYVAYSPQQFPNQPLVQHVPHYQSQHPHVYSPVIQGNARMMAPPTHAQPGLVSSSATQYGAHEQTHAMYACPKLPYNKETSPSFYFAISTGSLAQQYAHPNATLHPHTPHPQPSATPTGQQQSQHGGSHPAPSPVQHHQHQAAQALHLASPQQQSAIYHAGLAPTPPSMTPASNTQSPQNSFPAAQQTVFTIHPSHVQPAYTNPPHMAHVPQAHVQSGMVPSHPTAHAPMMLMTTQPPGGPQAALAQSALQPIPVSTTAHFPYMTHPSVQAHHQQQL
Type: functional
`Nc1c(C(=O)Nc2ccc(F)cc2)sc2nc(-c3ccco3)ccc12` was tested, and the Potency was “inactive”.
`Cc1nc(C)c(C(=O)N2CCCC(C(=O)c3ccc4ccccc4c3)C2)s1` (centres undefined) was tested, and the Potency was 28.2 µM (active).
In the case of `CC(C)C(=O)Nc1ccc(C(=O)N/N=C/c2cc(Br)cc(Br)c2O)cc1`, the Potency is reported as “inactive”.
For `COc1ccc(Cn2c(C(=O)O)c(CNCCc3cc(OC)ccc3OC)c3ccc(C)cc32)cc1`, the Potency was 22.4 µM (active).
With `COc1cc(/C=C(\C#N)c2nc3ccccc3s2)ccc1OCC(=O)Nc1ccccc1` the Potency was “inactive”.
`O=C(CCCNC1=NS(=O)(=O)c2ccccc21)Nc1ccc(Cl)cc1` was tested, and the Potency was “inactive”.
In the case of `CN(C)CC(CCC(CN(C)C)C(O)(c1ccccc1)c1ccccc1)C(O)(c1ccccc1)c1ccccc1` (centres undefined), the Potency is reported as 28.2 µM (active).
With `CCCCCCSc1ccc(-c2nc3cnccn3c2NCCCC)cc1` the Potency was “inactive”.
In the case of `CC(=O)c1cn(Cc2ccccc2)c(=O)n(Cc2ccc(F)cc2)c1=O`, the Potency is reported as “inactive”.
In the case of `COc1ccc2nc(C)cc(N/N=C/c3cccc(OC)c3O)c2c1`, the Potency is reported as 35.5 µM (active).
For `CCCCn1c(NC(C)=O)c(C#N)c2nc3ccccc3nc21`, the Potency was “inactive”.
In the case of `CC(=O)Nc1c(-c2ccccc2)nc2ccc(Cl)cn12`, the Potency is reported as “inactive”.
`CCCCn1c(=O)[nH]c2nc3cc(NC(C)=O)ccc3nc2c1=O` was tested, and the Potency was “inactive”.
`OCCNc1c2ccccc2nc2ccccc12` was tested, and the Potency was “inactive”.
For `CCCCc1c(-c2ccccc2F)ncn1CCc1ccccc1OC`, the Potency was 31.6 µM (active).
`Cc1nn(C)c(C)c1N1C(=O)c2cccc3c(N)ccc(c23)C1=O` was tested, and the Potency was “inactive”.
In the case of `Cn1nc(-c2ccccc2)c2nc3ccccc3nc21`, the Potency is reported as “inactive”.
In the case of `CCCCc1ccc(/C(C)=N/Nc2cc(N3CCOCC3)nc(C)n2)cc1`, the Potency is reported as “inactive”.
With `COc1ccccc1-c1noc(CSc2nnc(Cc3ccccc3)n2-c2ccc(C)c(C)c2)n1` the Potency was 35.5 µM (active).
`COC(=O)C1CCN(C(c2cc(OC)c(OC)c(OC)c2)c2sc3nc(C)nn3c2O)CC1` (centres undefined) was tested, and the Potency was “inactive”.
In the case of `Cn1c(S(=O)(=O)c2ccc([N+](=O)[O-])cc2)nc(Br)c1Br`, the Potency is reported as “inactive”.
`Cn1ncc(C#N)c1/N=C/N(Cc1ccccc1)Cc1ccccc1` was tested, and the Potency was “inactive”.
For `Brc1ccc2ncc(Br)cc2c1`, the Potency was “inactive”.
With `COCCn1c(-c2cccs2)nc2nc3ccccc3nc21` the Potency was “inactive”.
With `CCOc1ccc2nc3cc(N=Nc4ccc(N)nc4N)ccc3c(N)c2c1` the Potency was 10.6 µM (active).
In the case of `O=C(NCCCn1ccnc1)C(=O)NCC1OCCN1S(=O)(=O)c1ccc(F)cc1` (centres undefined), the Potency is reported as “inactive”.
In the case of `COc1ccc(C2=CC(c3ccccc3Cl)n3nc(-c4ccc(Cl)cc4)nc3N2)cc1` (centres undefined), the Potency is reported as “inactive”.
With `COc1ccc(CN2C(=O)c3cccnc3C2=O)cc1S(=O)(=O)N1CCOc2ccccc21` the Potency was “inactive”.
With `COc1ccccc1N1C(=O)C2C(C(=O)c3ccccc3)=NN(c3ccc(Br)cc3)C2C1=O` (centres undefined) the Potency was “inactive”.
In the case of `CCN(CC)c1ccc2c(C)cc(=O)oc2c1`, the Potency is reported as “inactive”.
In the case of `CCCCC[C@@H](C)N1C[C@@H](COCc2ccccc2)Oc2cc(N3CC[C@H](N(C)C)C3)ccc2S1(=O)=O`, the Potency is reported as 31.6 µM (active).
In the case of `NNC(=O)c1oc2nc(-c3ccccc3)cc(-c3ccco3)c2c1N`, the Potency is reported as “inactive”.
For `COc1ccc(OC(C)C(=O)N(C)Cc2nc(-c3ccc(C)cc3)no2)cc1` (centres undefined), the Potency was “inactive”.
In the case of `CC(C)Cc1ccc(C(C)C(=O)Nc2ncccn2)cc1` (centres undefined), the Potency is reported as “inactive”.
With `CCc1ccc(C(c2ccccc2)c2c(C)[nH]c3ccccc23)s1` (centres undefined) the Potency was 39.8 µM (active).
With `CC(=O)Oc1ccc(OC(C)=O)c(SCCCCCCl)c1` the Potency was “inactive”.
With `COCCCNCCCCSc1ccc(Cl)cc1` the Potency was “inactive”.
In the case of `O=C(CSc1ccc(-c2cccs2)nn1)Nc1ccccc1F`, the Potency is reported as “inactive”.
With `COc1ccc(C2CC(c3ccccc3C(F)(F)F)=NN2c2ccc(S(N)(=O)=O)cc2)cc1` (centres undefined) the Potency was “inactive”.
In the case of `Clc1ccc(SCc2csc(N3CCOCC3)n2)cc1`, the Potency is reported as “inactive”.
For `Cc1ccc(-c2nc3n(n2)C(c2ccccc2C)C=C(c2ccc(Cl)cc2)N3)cc1` (centres undefined), the Potency was “inactive”.
In the case of `CN(CCC1CCCCO1)C(=O)CCc1nnc(CCCCc2ccccc2)o1` (centres undefined), the Potency is reported as “inactive”.
With `Cc1sc2nc(-c3ccccn3)nc(O)c2c1-c1ccccc1` the Potency was “inactive”.
In the case of `COc1ccc(C2CC(c3ccccc3)=NN2c2ccc(C(N)=O)cc2)cc1` (centres undefined), the Potency is reported as “inactive”.
For `CCOc1cc(C2c3c(-c4ccc(Br)cc4)n[nH]c3C(=O)N2c2ccc(Cl)cc2)ccc1O` (centres undefined), the Potency was 28.2 µM (active).
With `CCc1c(C)c2cc(Cl)c(O)c(CN3CCCC3)c2oc1=O` the Potency was “inactive”.
`O=C(NC1CCCC1)c1cc2c(=O)n3ccccc3nc2s1` was tested, and the Potency was “inactive”.
With `Cc1ccccc1-c1nc(C#N)c(N2CCCCC2)o1` the Potency was “inactive”.
In the case of `COCCCNC(=O)CN1C(=O)c2cccc3cccc1c23`, the Potency is reported as “inactive”.
With `O=C(Cn1nnc2ccccc2c1=O)Nc1ccc(S(=O)(=O)N2CCOCC2)cc1` the Potency was “inactive”.
For `CC[C@H](C)/C=C(C)/C=C/C1=CC2=CC(=O)[C@]3(C)OC(=O)[C@@H](C(C)=O)[C@@H]3C2=CO1`, the Potency was “inactive”.
With `O=[N+]([O-])c1ccc(/C=N/n2cnc3ccccc32)s1` the Potency was 22.4 µM (active).
With `CCOc1cc(NC(=O)c2cccs2)c(OCC)cc1NC(=O)c1ccccn1` the Potency was “inactive”.
With `CN1C(=O)/C(=C\c2ccc(N(C)C)cc2)OC1=S` the Potency was “inactive”.
For `CC1Cc2ccccc2N1CC(=O)NC(=O)NC1CCCC1` (centres undefined), the Potency was “inactive”.
With `Cc1nc2c(c(C)nn2-c2ccccc2)c(C)c1C` the Potency was “inactive”.
With `COCOc1ccc(/C=C2/Oc3cc(OCOC)cc(OCOC)c3C2=O)c(OCOC)c1` the Potency was “inactive”.
For `O=c1oc(-c2ccccc2)cc(Cl)c1Cl`, the Potency was 29.9 µM (active).
With `Cc1csc(N=C(S)Nc2cccc(Cl)c2)n1` the Potency was 25.1 µM (active).
In the case of `Cc1ccc(NC(=O)CN(C)C(=O)COC(=O)c2nccnc2N)cc1`, the Potency is reported as “inactive”.
In the case of `O=c1c(O)c(-c2cccs2)oc2ccccc12`, the Potency is reported as “inactive”.
With `COc1ccc(C(=O)/C=C/c2ccc(N(C)C)cc2)c(OC)c1` the Potency was “inactive”.
For `C=CCC[C@@H](Cc1ccc(F)cc1)C(=O)OC[C@@H]1CCCN1C(=O)[C@@H](CC=C)CC(=O)N[C@@H](CO)Cc1ccccc1`, the Potency was 28.2 µM (active).
`COc1ccc(C2C=C(c3ccc(Br)cc3)Nc3nc(N4C(=O)CCC4=O)nn32)cc1` (centres undefined) was tested, and the Potency was “inactive”.
`COC1=CC(=O)C(C2CC(=O)c3c(O)cc(O)cc3O2)=CC1=O` (centres undefined) was tested, and the Potency was 33.6 µM (active).
In the case of `CCOc1ccc2nc3sc(C(=O)N4CCOCC4)c(N)c3cc2c1`, the Potency is reported as “inactive”.
With `COc1ccc(OC)c(Nc2nc(NCc3ccco3)c3ccccc3n2)c1` the Potency was 39.8 µM (active).
For `COc1ccc2oc(=O)c(C(=O)NC3CCCCCC3)cc2c1`, the Potency was “inactive”.
For `COc1ccccc1N1C(=O)c2cccc3c(Cl)ccc(c23)C1=O`, the Potency was “inactive”.
In the case of `COc1cccc(/C=N/NC(=O)c2cc3cc([N+](=O)[O-])ccc3s2)c1O`, the Potency is reported as 14.1 µM (active).
In the case of `CC(=O)N1CCc2c(sc3c2c(=O)n(-c2ccccc2Cl)c(=O)n3Cc2cccc(C)c2)C1`, the Potency is reported as 35.5 µM (active).
`CCCCCCN1C[C@H](n2cc(C3CC3)nn2)[C@@H](O)C[C@@H]1c1ccc(C)cc1` was tested, and the Potency was 35.5 µM (active).
`O=C(OCC(=O)N1CCCC1=O)C1CCN(S(=O)(=O)c2ccc(Cl)c(C(F)(F)F)c2)CC1` was tested, and the Potency was “inactive”.
For `O=C(O)c1ccc(/N=c2\oc3cc(O)ccc3cc2C(=O)NCc2ccccc2)cc1`, the Potency was “inactive”.
With `O=C(CCl)N(c1ccccc1)c1ccccc1` the Potency was 7.52 µM (active).
With `O=C(NCc1ccc(Cl)cc1)C1CCCN(C(=O)c2ccc(Cl)cc2)C1` (centres undefined) the Potency was “inactive”.
With `COc1ccccc1OCCCC(=O)NCc1ccco1` the Potency was “inactive”.
With `c1ccc(C2CC(c3cccs3)=NN2c2ccccc2)cc1` (centres undefined) the Potency was “inactive”.
In the case of `CCS(=O)(=O)c1nc(S(=O)(=O)c2ccc(C)cc2)c(N2CCN(C)CC2)s1`, the Potency is reported as “inactive”.
`CC(C)c1ccc(/C=C(/C#N)c2nnc(NC(=O)c3ccccc3)s2)cc1` was tested, and the Potency was “inactive”.
With `COc1cccc(-c2nc(SCC(=O)Nc3nc(-c4ccccc4)c(C)s3)nc(O)c2C#N)c1` the Potency was “inactive”.
For `Cc1ccc(NC(=O)CSc2nc3ccccc3c(=O)n2CCCN2CCCCC2)cc1C`, the Potency was 31.6 µM (active).
In the case of `Cc1ccc2nc(N3CC(C)OC(C)C3)nc(-c3ccccc3)c2c1` (centres undefined), the Potency is reported as “inactive”.
In the case of `Cc1cccc(-n2c(SCC(N)=O)nc3c(oc4ccccc43)c2=O)c1`, the Potency is reported as 20 µM (active).
`COc1cccc(C(=O)Nc2cccc(-c3ccc(N4CCOCC4)nn3)c2)c1OC` was tested, and the Potency was “inactive”.
`O=C(C(Cc1ccccc1)n1cccc1)N1CCCCC1` (centres undefined) was tested, and the Potency was “inactive”.
For `COc1ccc(CNc2nc3ccccc3n2C)c(OC)c1`, the Potency was “inactive”.
With `CN1CCCC1CCNc1ccc2c(=O)c3ccccc3oc2c1` (centres undefined) the Potency was “inactive”.
`COc1cc(N(C(C)=O)c2ccc(O)cc2)c2ncccc2c1` was tested, and the Potency was “inactive”.
`COc1ccc(C(=O)CCN2CCc3cc(OC)c(OC)cc3C2)cc1` was tested, and the Potency was 26.7 µM (active).
With `O=C(O)c1cc(-c2ccc(/C=C3\NC(=O)N(c4ccc(Cl)cc4)C3=O)o2)ccc1Cl` the Potency was “inactive”.
In the case of `CCCOc1ccc(C(=O)NNC(=S)NC(=O)CC)cc1`, the Potency is reported as 31.6 µM (active).
In the case of `COc1cc(OC)c2c(OC)cccc2n1`, the Potency is reported as “inactive”.
In the case of `CC1CN(Cc2cc(=O)oc3cc(O)ccc23)CC(C)O1` (centres undefined), the Potency is reported as “inactive”.
For `CCCCN(C(=O)C1CCC(CNS(=O)(=O)c2cccc3nsnc23)CC1)c1ccccc1` (centres undefined), the Potency was 39.8 µM (active).
With `O=C(COC(=O)c1ccc2ccccc2c1)NCCCc1ccccc1` the Potency was “inactive”.
`O=c1oc2ccc3ccccc3c2cc1-c1nnc(-c2cccs2)o1` was tested, and the Potency was “inactive”.
With `COc1cc(NC(=O)c2cc(Cl)ccc2Cl)ccc1NC(=O)c1cc2ccccc2o1` the Potency was 22.4 µM (active).
With `O=c1oc2c(CN3CCCCC3)c(O)ccc2cc1-c1nc2ccccc2[nH]1` the Potency was “inactive”.
With `CCN(C(=O)CSc1nnc(C2CC2)n1-c1ccccc1)C1CCS(=O)(=O)C1` (centres undefined) the Potency was “inactive”.
For `c1ccc(-c2c(-c3ccccc3)n(Cc3ccco3)c3ncnc(NCCCn4ccnc4)c23)cc1`, the Potency was 25.1 µM (active).
In the case of `Cc1ccc(/C=N/Nc2ccc3ccccc3n2)o1`, the Potency is reported as “inactive”.
`Cc1c(C)c(C)c(S(=O)(=O)N2CCNCC2)c(C)c1C` was tested, and the Potency was “inactive”.
`Cc1nn2c(NCCN(C)C)c3c(nc2c1-c1ccccc1)CCCC3` was tested, and the Potency was 35.5 µM (active).
